Test results as given in PubChem BioAssay.
Activity calls are given as the source filed them.

Tests used:
[1] = E. coli DRC41 culture turbidity changes, primary screen, E. coli filamentation inducer project, strain DRC41, OD650, 48 h (AID 1152);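 further: E. coli MC1000 strain DRC41 lacking acrAB efflux pump and sulA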; conditions: E. coli DRC41 (acrAB sulA), higher = more signal, called active from +8 up or from −8 down
[2] = small-molecule binders of probe aLefty1, primary screen, biochemical, small-molecule microarray, 635/667 nm fluorescence (AID 1153); conditions: higher = more signal;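 further: score merges spot fluorescence with signal-to-noise ratio from the scanned slide images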
[3] = PSAC antagonists in infected red cells, primary screen, cell-based, P. falciparum Indochina, OD700, 1 h (AID 1154); conditions: P. falciparum Indochina infected RBC osmotic lysis, higher = more signal, called active from +8 up or from −8 down
[4] = PSAC antagonists in infected red cells, primary screen, cell-based, P. falciparum Indochina, OD700, 2 h (AID 1155);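 further: lysis reports solute entry through the parasite surface anion channel PSAC; channel blockers reduce lysis of infected cells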; conditions: P. falciparum Indochina infected erythrocytes, osmotic lysis OD700; higher = more signal, called active from +8 up or from −8 down
[5] = osmotic lysis modulators in infected erythrocytes, primary screen, PSAC antagonist project, cell-based, P. falciparum Indochina, OD700, 3 h (AID 1156); conditions: higher = more signal, called active from +8 up or from −8 down
[6] = PSAC antagonists in infected red cells, primary screen, cell-based, P. falciparum Indochina, OD700, 18 h (AID 1157); conditions: P. falciparum Indochina infected erythrocytes, osmotic lysis OD700, 18 h; higher = more signal, called active from +8 up or from −8 down
[7] = modulators of S6 phosphorylation in cells, primary screen, cell-based, A549, cytoblot, luminescence, serum-stimulated (AID 1158); conditions: A549 phospho-S6 cytoblot, 5 h, higher = more signal;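 further: serum-stimulated A549 lung adenocarcinoma cells; signal is phosphorylated S6 detected by cytoblot immunostaining with HRP secondary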
[8] = biological target: NADPH oxidase 2 (Homo sapiens) (UniProt P04839); experiment: NOX2-dependent H2O2 signal modulators, primary screen, NOX inhibitor project, cell-based, HEK293-NOX2, PMA-stimulated, Amplex Red fluorescence (AID 1159); conditions: 45 min, higher = more signal, called active from +8 up or from −8 down; further: test concentration not given here
[9] = biological target: NADPH oxidase 4 (Homo sapiens) (UniProt Q9NPH5); experiment: NOX4-dependent H2O2 signal modulators, primary screen, NOX inhibitor project, cell-based, HEK293-NOX4, tetracycline-induced, Amplex Red fluorescence (AID 1160); conditions: 45 min, higher = more signal, called active from +8 up or from −8 down
[10] = biological target: NADPH oxidase 5 (Homo sapiens) (UniProt Q96PH1); experiment: NOX5-dependent H2O2 signal modulators, primary screen, NOX inhibitor project, cell-based, HEK293-NOX5, Amplex Red fluorescence (AID 1161); conditions: HEK293-NOX5, ionomycin, 45 min, higher = more signal
Chain of NADPH oxidase 5 (Homo sapiens) (Q96PH1 whole entry, looked up): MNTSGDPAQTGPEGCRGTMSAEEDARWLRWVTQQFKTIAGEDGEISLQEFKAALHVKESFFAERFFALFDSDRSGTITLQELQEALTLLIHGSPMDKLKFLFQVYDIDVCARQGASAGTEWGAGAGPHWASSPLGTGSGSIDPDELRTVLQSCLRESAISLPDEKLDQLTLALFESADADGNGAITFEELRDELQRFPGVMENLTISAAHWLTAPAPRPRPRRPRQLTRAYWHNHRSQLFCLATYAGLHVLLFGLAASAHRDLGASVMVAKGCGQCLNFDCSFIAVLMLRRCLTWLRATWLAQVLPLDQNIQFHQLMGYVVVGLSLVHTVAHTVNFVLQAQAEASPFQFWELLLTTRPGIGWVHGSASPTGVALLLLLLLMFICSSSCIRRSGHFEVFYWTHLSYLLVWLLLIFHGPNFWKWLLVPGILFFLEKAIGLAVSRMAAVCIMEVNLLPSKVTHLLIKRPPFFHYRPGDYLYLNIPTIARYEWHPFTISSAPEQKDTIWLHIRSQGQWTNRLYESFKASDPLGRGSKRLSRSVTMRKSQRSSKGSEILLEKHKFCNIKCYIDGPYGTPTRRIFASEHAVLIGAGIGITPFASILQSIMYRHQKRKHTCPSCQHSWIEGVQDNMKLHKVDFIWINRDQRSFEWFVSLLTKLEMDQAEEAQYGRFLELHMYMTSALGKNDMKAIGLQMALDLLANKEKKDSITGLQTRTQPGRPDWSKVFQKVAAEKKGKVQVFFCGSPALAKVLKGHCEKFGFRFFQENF

Chain of NADPH oxidase 4 (Homo sapiens) (Q9NPH5 whole entry, looked up): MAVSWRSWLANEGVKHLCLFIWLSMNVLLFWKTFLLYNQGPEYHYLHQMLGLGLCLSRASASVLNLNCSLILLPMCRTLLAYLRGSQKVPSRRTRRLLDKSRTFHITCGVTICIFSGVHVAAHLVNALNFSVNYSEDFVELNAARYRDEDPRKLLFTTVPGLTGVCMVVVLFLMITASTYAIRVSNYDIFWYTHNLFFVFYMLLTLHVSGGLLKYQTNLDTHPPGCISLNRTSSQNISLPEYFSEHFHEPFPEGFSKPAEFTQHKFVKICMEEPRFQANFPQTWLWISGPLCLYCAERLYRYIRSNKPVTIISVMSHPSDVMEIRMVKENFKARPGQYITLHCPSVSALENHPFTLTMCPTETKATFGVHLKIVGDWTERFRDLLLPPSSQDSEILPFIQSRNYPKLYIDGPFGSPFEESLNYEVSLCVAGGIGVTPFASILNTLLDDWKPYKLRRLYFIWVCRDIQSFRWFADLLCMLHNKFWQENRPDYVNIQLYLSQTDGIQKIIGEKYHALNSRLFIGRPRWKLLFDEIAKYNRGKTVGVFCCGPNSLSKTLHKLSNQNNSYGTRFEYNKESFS
Chain of NADPH oxidase 2 (Homo sapiens) (P04839 whole entry, looked up): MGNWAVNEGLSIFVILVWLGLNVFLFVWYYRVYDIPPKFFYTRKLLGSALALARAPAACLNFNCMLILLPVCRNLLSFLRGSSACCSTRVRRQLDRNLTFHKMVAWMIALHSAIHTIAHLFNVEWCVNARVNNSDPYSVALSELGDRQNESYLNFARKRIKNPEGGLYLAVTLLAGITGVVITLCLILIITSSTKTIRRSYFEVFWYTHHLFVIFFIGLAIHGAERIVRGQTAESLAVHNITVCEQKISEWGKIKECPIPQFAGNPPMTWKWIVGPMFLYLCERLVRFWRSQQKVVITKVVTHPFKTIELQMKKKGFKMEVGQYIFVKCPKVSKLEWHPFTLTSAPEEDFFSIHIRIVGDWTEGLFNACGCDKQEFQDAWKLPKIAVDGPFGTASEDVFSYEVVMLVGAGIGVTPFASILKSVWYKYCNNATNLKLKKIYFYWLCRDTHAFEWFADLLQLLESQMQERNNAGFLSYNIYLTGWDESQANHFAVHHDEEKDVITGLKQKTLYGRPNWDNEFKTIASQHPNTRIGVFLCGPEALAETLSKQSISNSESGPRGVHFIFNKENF

| Structure (SMILES) | z-score [1] | composite z-score [2] | z-score [3] | z-score [4] | z-score [5] | z-score [6] | z-score [7] | z-score [8] | z-score [9] | z-score [10] |
| --- | --- | --- | --- | --- | --- | --- | --- | --- | --- | --- |
| CC(C)=CCCC(C)=CC(O)C1C=CC2C(=O)N(c3ccccc3)C(=O)C2N1Nc1ccccc1F (stereo not given) | 0.404 (inactive) | -0.233 | 1.7 (inactive) | -0.389 (inactive) | -0.391 (inactive) | -0.789 (inactive) | -0.162 | -0.199 (inactive) | -0.284 (inactive) | 0.83 |
| O=C1C2C=CC(C(O)C=Cc3ccc([N+](=O)[O-])cc3)N(Nc3ccccc3)C2C(=O)N1c1ccccc1 (stereo not given) | -0.323 (inactive) | 0.424 | 11 (active) | 2.2 (inactive) | 0.478 (inactive) | 1.81 (inactive) | -0.914 | -1.72 (inactive) | -2.96 (inactive) | -2.32 |
| O=C(O)[C@H]1C[C@H]2C(=O)N[C@@H](Cc3ccccc3)C(=O)N2[C@H]1c1cccc(OCCO)c1 | 0.262 (inactive) | 0.121 | 4.38 (inactive) | 0.547 (inactive) | -2.49 (inactive) | 0.204 (inactive) | 0.146 | -3.4 (inactive) | -4.87 (inactive) | -2.33 |
| CC(C)[Si]1(C(C)C)OCc2cc(-c3ccc(-c4ccc(Cl)c(Cl)c4)o3)nc(CCc3ccccc3)c21 | 0.785 (inactive) | -0.239 | 1.58 (inactive) | -0.0088 (inactive) | -0.263 (inactive) | -1.01 (inactive) | 0.353 | 0.69 (inactive) | 0.187 (inactive) | -0.402 |
| CCCCCCCCCCC(O)C1C=CC2C(=O)N(c3ccccc3)C(=O)C2N1Nc1ccccc1F (stereo not given) | -1.43 (inactive) | 0.145 | 2.64 (inactive) | 1.45 (inactive) | -0.518 (inactive) | 1.91 (inactive) | -0.827 | -0.534 (inactive) | 0.101 (inactive) | -1.24 |
| C=C(COC)/C(=C/C[C@H](OC(C)=O)c1cccc(OCCO)c1)c1cnc2ccccc2c1 | -0.339 (inactive) | 0.0999 | 15.2 (active) | 2.65 (inactive) | 1.41 (inactive) | 0.872 (inactive) | -0.512 | 0.373 (inactive) | 0.228 (inactive) | -0.167 |
| CO[C@H]1O[C@H](CO)[C@@H](OC(=O)Nc2ccc(C#N)cc2)[C@@H]2OC(=O)[C@H](Cc3cccc(Br)c3)C/C=C/C[C@@H](Cc3cccc(Br)c3)C(=O)O[C@@H]12 | 0.766 (inactive) | 0.941 | 1.52 (inactive) | -0.178 (inactive) | 0.842 (inactive) | 0.558 (inactive) | -0.257 | -1.59 (inactive) | 0.311 (inactive) | -0.214 |
| CC1(C)C(=O)C(c2ccccc2)=C2CN3C(=O)N(CCc4ccccc4)C(=O)C3(Cc3ccc(F)cc3)C=C21 (stereo not given) | -2.48 (inactive) | 0.595 | 2.94 (inactive) | 0.371 (inactive) | 1.8 (inactive) | 0.765 (inactive) | -0.16 | -0.952 (inactive) | -4.15 (inactive) | -3.9 |
| COc1ccc(C(O)C2C=CC3C(=O)N(c4ccccc4)C(=O)C3N2Nc2ccccc2F)cc1 (stereo not given) | -1.19 (inactive) | 0.167 | 4.67 (inactive) | 1.33 (inactive) | 0.0183 (inactive) | 0.635 (inactive) | -0.331 | -1.34 (inactive) | -3.63 (inactive) | -1.7 |
| COCCOC(=O)N1C(=O)[C@@]2(c3cc(C#CCC(C(=O)OC)C(=O)OC)ccc31)[C@H](C(=O)NC[C@H](O)c1ccccc1)[C@H]1C(=O)O[C@H](c3ccccc3)[C@H](c3ccccc3)N1[C@@H]2c1ccc(OCCO)cc1 | 0.0789 (inactive) | -0.118 | 7.02 (inactive) | 2.02 (inactive) | 0.53 (inactive) | 1.12 (inactive) | -0.273 | 1.41 (inactive) | 0.805 (inactive) | 0.938 |
| O=C1[C@@]23C=C(Br)[C@H](C[C@@H]2COC3)[C@@]12CO2 | -1.07 (inactive) | -0.217 | 0.297 (inactive) | 0.0503 (inactive) | -0.497 (inactive) | 0.258 (inactive) | -0.679 | 0.249 (inactive) | 0.218 (inactive) | 0.139 |
| O=C(N1CCOCC1)[C@@]1(CCS(=O)(=O)c2ccccc2)N=C(c2ccc(OCCCO)cc2)O[C@H]1c1ccccc1 | 0.276 (inactive) | 0.446 | 30.2 (active) | 27.8 (active) | 0.265 (inactive) | 5.34 (inactive) | -0.679 | 0.386 (inactive) | 1.75 (inactive) | 1.97 |
| O=C1[C@@H]2[C@@H](CC(COc3ccccc3)=C3[C@@H](CCc4ccccc4)OB(O)C[C@@H]32)C(=O)N1Cc1ccccc1 | -1.45 (inactive) | 0.0089 | 11.2 (active) | 2.04 (inactive) | -0.791 (inactive) | 0.82 (inactive) | 0.17 | -0.0449 (inactive) | -0.128 (inactive) | -0.199 |
| CCCCC(=C=CC[C@H](O)c1ccc(OCCO)cc1)C[C@H](O)c1cc(Cl)cc(Cl)c1O | -0.118 (inactive) | 0.13 | 21.2 (active) | 5.19 (inactive) | 1.56 (inactive) | 1.73 (inactive) | -0.476 | 0.51 (inactive) | -0.667 (inactive) | -1.49 |
| CCOC(=O)C1=C[C@@H](C(C)(C)C)N(S(=O)(=O)c2ccc(C)cc2)[C@H]1c1cccc(Cl)c1 | -1.11 (inactive) | 0.522 | 1.26 (inactive) | 1.03 (inactive) | 0.223 (inactive) | 0.39 (inactive) | -0.98 | -0.789 (inactive) | -0.842 (inactive) | 0.196 |
| CCOC(=O)C=Cc1ccccc1O | -0.646 (inactive) | 0.135 | 19.4 (active) | 2.46 (inactive) | 0.784 (inactive) | -1.43 (inactive) | 1.47 | -4.38 (inactive) | -2.24 (inactive) | -4.65 |
| C=CCNC(=O)[C@H]1[C@@H]2C(=O)O[C@@H](c3ccccc3)[C@@H](c3ccccc3)N2[C@@H](c2ccc(O)cc2)[C@]12C(=O)N(C(=O)OCCOC)c1ccc(C#CCC(C(=O)OC)C(=O)OC)cc12 | -0.275 (inactive) | 0.139 | 5.56 (inactive) | 1.27 (inactive) | -4.17 (inactive) | 0.516 (inactive) | -0.016 | 1.95 (inactive) | 1.14 (inactive) | 1.52 |
| C[C@@H]1ON(c2ccc(I)cc2)[C@H](c2ccc(OC(=O)OC(C)(C)C)cc2)[C@H]1C(=O)N1C(=O)OC[C@H]1Cc1ccccc1 | 2.67 (inactive) | -0.191 | 0.789 (inactive) | -0.474 (inactive) | 0.546 (inactive) | -1.73 (inactive) | 1.5 | -5.57 (inactive) | 0.237 (inactive) | 1.39 |
| COCCOC(=O)N1C(=O)[C@@]2(c3cc(C#CCCO)ccc31)[C@H](C(=O)N1CCCCCCC1)[C@H]1C(=O)O[C@H](c3ccccc3)[C@H](c3ccccc3)N1[C@@H]2c1ccccc1OCCO | -0.82 (inactive) | 2.52 | 0.56 (inactive) | 0.654 (inactive) | 0.0531 (inactive) | 0.336 (inactive) | -0.319 | 1.96 (inactive) | 0.843 (inactive) | 1.73 |
| CC(=O)NCCCC[C@@H]1NC(=O)[C@@H]2C[C@H](C(=O)NCCCCCCN)[C@H](c3cccc(OCCO)c3)N2C1=O | -0.813 (inactive) | 0.0455 | 9.65 (active) | 0.503 (inactive) | 0.819 (inactive) | 0.351 (inactive) | -0.42 | 0.892 (inactive) | 0.353 (inactive) | -0.568 |
| CCCCC=C[C@@H](NC(=O)c1ccccc1)c1ccccc1 | -2.36 (inactive) | 0.0538 | 0.318 (inactive) | 0.279 (inactive) | 0.893 (inactive) | 0.765 (inactive) | 0.442 | -0.474 (inactive) | -2.77 (inactive) | -2.28 |
| O=C1OCCC=C[C@H]2OC34C=CCN(c5ccc(Cl)cc5)C(=O)[C@H]3N(CCCCCCO)C(=O)[C@@H]4C12 (stereo not given in full) | 1.96 (inactive) | -0.0292 | 0.769 (inactive) | 0.138 (inactive) | 1.13 (inactive) | 0.255 (inactive) | 0.551 | 1.47 (inactive) | 0.036 (inactive) | 2.61 |
| NC(=O)[C@@H]1[C@H]2C(=O)O[C@H](c3ccccc3)[C@H](c3ccccc3)N2[C@H](c2ccc(OCCO)cc2)[C@@]12C(=O)Nc1ccc(C#CCCO)cc12 | 0.498 (inactive) | 0.0253 | 22.5 (active) | 4.8 (inactive) | 2.59 (inactive) | 0.908 (inactive) | 0.229 | 1.5 (inactive) | 1.15 (inactive) | 0.92 |
| O=C1O[C@H](c2ccccc2)[C@H](c2ccccc2)N2[C@H]1[C@@H](C(=O)O)[C@]1(C(=O)Nc3ccc(C#CC4(O)CCCCCC4)cc31)[C@H]2c1ccc(O)cc1 | 2.05 (inactive) | 0.0355 | -0.224 (inactive) | -0.925 (inactive) | -2.31 (inactive) | -1.16 (inactive) | 1.65 | 0.867 (inactive) | -0.353 (inactive) | -1.06 |
